molecular target: AMP-activated protein kinase, AMPK (Homo sapiens) (UniProt P54646+O43741+P54619+Q9UGJ0+Q9Y478+Q13131+Q9UGI9); assay: AMP-dependent Kinase enzyme assay. An in vitro enzyme assay that detects ADP turnover that is directly proportional to AMPK activity. This uses naive AMPK that is activated during the assay with MK-8722; assay type: functional; parameters: scale not given: direction of the effect not stated beside the values; settings: 30 µM

Row | SMILES | Percent Effect [%]
1 | CN(c1ncc(S(N)(=O)=O)s1)C1CCC1 | 5.05
2 | CCS(=O)(=O)NCc1nc(C)cc(N2CCCC2)n1 | 2.4
3 | Cn1cccc1C1CCCN1Cc1noc(C(C)(C)C)n1 (stereo not given) | -15
4 | CCc1cnc(N)nc1NCCC(=O)NC1CCCCC1 | -4.74
5 | COC(=O)CNC(=O)c1ccn(-c2ccc(Cl)c(Cl)c2)n1 | 13.8
6 | CN(C)Cc1cccc(-c2cccnc2C(=O)NCc2cn(C)cn2)c1 | 23.4
7 | NC(=O)c1ccc(NC(=O)N2CCN(c3cccs3)CC2)c(F)c1 | 2.09
8 | CNC(=O)c1cn2cc(-c3cccc(Cl)c3)n(CC=C(C)C)c(=O)c2n1 | 2.79
9 | CS(=O)(=O)NCC1(O)CCCN(C(=O)CCn2cc(Cl)cn2)CC1 (stereo not given) | -0.47
10 | CCc1nc(C)c(CN2CCOC(Cc3ccccc3Cl)C2)[nH]1 (stereo not given) | -2.77
11 | CC(NC(=O)c1ccc2c(c1)COC2)c1cccc(N2CCOC2=O)c1 (stereo not given) | 5.03
12 | CCCC1c2ccccc2CCN1CCS(C)(=O)=O (stereo not given) | -0.239
13 | c1ccc2c(NC3CCc4ncnn4C3)ncnc2c1 (stereo not given) | 2.92
14 | N#Cc1ccc(NCc2cccnc2N2CCC(C(N)=O)CC2)cn1 | 2.13
15 | COc1ccc2c(c1)CCCN(CC(=O)NCC1CCCO1)C2 (stereo not given) | -4.46
16 | Cc1cc(Br)ccc1C(=O)Nc1c(C(N)=O)n[nH]c1C | 1.52
17 | CC(C)CN1C[C@@H](C(=O)O)C[C@@H](C(=O)NCc2ccncc2)C1 | -2.13
18 | COc1nsc2nc(C3CCCN3c3ncccn3)ccc12 (stereo not given) | 13.7
19 | CSc1ccc(C(=O)C2CCCN(C(=O)CCn3cnnn3)C2)cc1 (stereo not given) | 10.2
20 | Cc1ccc(Cl)c(C)c1NC(=O)N1CCCN(Cc2ccccn2)CC1 | 2.6

Row | SMILES | Percent Effect [%]
21 | Cc1cc(CNC2(CO)CCOCC2)ccc1Br | 5.13
22 | CSc1ccc(C(=O)C2CCCN(C(=O)CCn3cncn3)C2)cc1 (stereo not given) | 10.4
23 | Cc1nnc(CN(C)CC(=O)N2CCCC(C(F)(F)F)C2)n1C (stereo not given) | 14.3
24 | COCCC(=O)N1CCCC(CCC(=O)NCc2cccc(OC)c2)C1 (stereo not given) | 14.2
25 | NC1CCc2nc(-c3ccncc3)nc(Nc3cccc(F)c3)c2C1 (stereo not given) | -70.9
26 | CC(C)[C@@H]1CN(C(=O)CCc2ccc(F)cc2)C[C@H]1C(=O)O | -1.24
27 | COc1cc(-c2cccc3c2OC(CN)C3)cc(OC)c1OC (stereo not given) | -5.11
28 | Cc1noc(C(C)C)c1C(=O)N1CCC(n2cccn2)CC1 | 4.03
29 | CC1CN(c2ncnc3sccc23)CCN1c1nccs1 (stereo not given) | 16.9
30 | CCN(Cc1ccoc1)c1ncc(S(N)(=O)=O)s1 | -1.73
31 | Cn1cc(C(=O)NCCc2ccc(OC3CCCC3)cc2)ccc1=O | 0.292
32 | COc1c(C(=O)NC(C)Cc2ccccc2Cl)c(C)nn1C (stereo not given) | 0.464
33 | CN(C)c1ccc(C(=O)Nc2ccn(CC(N)=O)n2)cn1 | 10.9
34 | Cc1ccc(CN(C(=O)NC2CCS(=O)(=O)C2)C2CC2)o1 (stereo not given) | 1.3
35 | COC(=O)c1cc2n(n1)CCN(C(=O)c1csc(CN(C)C)n1)C2 | 1.89
36 | N#Cc1c(N)nc2c(c1-c1c[nH]nc1C1CCCCC1)CNCC2 | 17.6
37 | CSCCC1c2nc[nH]c2CCN1Cc1[nH]c2ccc(F)cc2c1C (stereo not given) | 2.26
38 | COC(=O)[C@@H]1C[C@@H](O)CN1Cc1ccn(-c2ccc(F)cc2)n1 | -3.45
39 | COCCN1CCC(NC(=O)C/C=C/c2ccc(C(C)C)cc2)CC1 | -8.07
40 | Cc1cc(NC(=O)C2CCN(c3ncccc3C#N)CC2)no1 | 4.93
